Screens from PubChem BioAssay.
This is a sample that favours compounds with a hit; in the whole collection about 19% have one here.
DT40 TDP1 CPT: growth inhibition of DT40 Tdp1-/-;hTDP1 cells with camptothecin (screen for TDP1 inhibitors); chicken DT40 Tdp1-/-;hTDP1 cells + 20 nM CPT, ATP luminescence, 48 h; Potency, µM (highest dose often 46.2 µM), inactives show at the highest dose activity change, negative = growth inhibition, hits mostly inhibitors; 420,000 compounds, 12% hits; AID 686979; also: potency is read from the fitted curve at half-maximal effect; nearly all actives have a fitted effect of over 55% in size
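Chicken DT40 Tdp1-/- cells stably complemented with human TDP1 were seeded at 400 cells/well in medium containing 20 nM camptothecin, exposed to pin-transferred compounds, and grown at 37 °C for at least 48 hr. Viability was read as ATP luminescence.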
IL1B secr inh: inhibitors of inflammasome signaling (IL-1 beta secretion); activity change, % at 57.5 µM; 360,000 compounds, 4.7% hits; THP-1 LPS/ATP IL-1B secretion, AlphaLISA, 16 h; active compounds read low; AID 743279; in the data active = activity change below about -50%; inconclusive = mostly about -30% to -49%
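THP-1 cells pretreated 1 hr with compounds (up to 57.5 uM final), then stimulated with LPS (250 ng/mL final) plus ATP (1.25 mM final); secreted IL-1B measured by AlphaLISA after 16 hr, decreased signal indicating inhibition.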
DT40 TDP1 no CPT: qHTS for Inhibitors of human tyrosyl-DNA phosphodiesterase 1 (TDP1): qHTS in cells in absence of CPT; DT40 Tdp1-/- hTDP1 cells, no CPT, ATP luminescence, 48 h; Potency, µM (titrated, usually from 46.2 µM), for inactives: at the highest dose activity change, negative = growth inhibition, actives largely listed as inhibitors; 420,000 compounds, 15% hits; AID 686978, 2013; also: potency is read from the fitted curve at half-maximal effect; nearly all actives have a fitted effect of over 55% in size
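A cellular qHTS used chicken DT40 cells lacking endogenous Tdp1 but carrying stably transfected human TDP1. Compounds were applied without camptothecin, and cell growth kinetics were judged by ATP-dependent luminescence after ≥48 hr.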
HT1080NT lethal: kills 2HG-producing HT-1080-NT fibrosarcoma cells | HT-1080-NT fibrosarcoma viability, CellTiter-Glo ATP luminescence, 48 h | Potency, µM (highest dose often 46.1 µM), inactives show top-dose activity, negative = less viability, actives largely listed as cytotoxic | 360,000 compounds, 1.6% hits | AID 686970;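 also: NT is the 2HG producing partner of a matched IDH1 knockdown line; potency is read from the fitted curve at half-maximal effect; 0% = DMSO-treated cells and -100% = media-only wells without cells; nearly all actives have a fitted effect of over 55% in size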
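Read-out is CellTiter-Glo luminescence after 10 minutes at room temperature, following 48 hours' compound treatment of HT-1080-NT cells (750 cells/well, RPMI, 5% FBS, 37 degrees C).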
HT1080 IDH1KD tx: kills HT-1080 cells with IDH1 knockdown | Potency, µM (titrated, usually from 46.1 µM), without a hit: top-dose activity, negative = toxicity, hits mostly cytotoxic | 360,000 compounds, 2% hits | HT-1080 IDH1 knockdown viability, ATP luminescence, 48 h | AID 686971;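 also: potency is read from the fitted curve at half-maximal effect; 0% = DMSO wells and -100% = cell-free medium wells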
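Using the IDH1-knockdown HT-1080 line run in the same batch and compound series as the NT line, viability after 48 h at 37 °C was determined by CellTiter-Glo luminescence and expressed as % activity.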
* marks the source's active call; other numbers are inactive results; ? = inconclusive; . = not tested or not shown; [ ] = another dose, or the depositor's remark. Unless noted, calls follow the shape of the dose curve; as a rule, active = well fitted curve in the direction sought with a large enough effect; inconclusive = small, poorly fitted or top-dose-only effect, or another doubt; inactive = no such curve, though single readings can be large; an effect the other way counts as inactive or inconclusive. Unless noted, % is scaled to controls: 0 for no effect and ±100 for the full control effect.

SMILES	DT40 TDP1 CPT	IL1B secr inh	DT40 TDP1 no CPT	HT1080NT lethal	HT1080 IDH1KD tx
Cc1ccc(C)c(SCC(=O)OCC(=O)NCCNC(=O)COC(=O)CSc2cc(C)ccc2C)c1	-29%	18	-7%	-1%	1%
COc1ccc(N2C(=O)C(Cl)=C(N3CCOCC3)C2=O)cc1	-19%	-13	29µM*	?	-26%
OCC1C2c3ccccc3C(c3ccccc32)C1CO (stereo unspecified)	-1%	.	?	4%	26%
CCN(C(=S)NC(=O)C1CCCC1)C1CCCCC1	8%	38	-2%	-10%	-6%
COc1ccc(N2C(=S)NC3c4cc(Cl)ccc4OC2(C)C3C(=O)N(C)C)cc1 (stereo unspecified)	29µM*	8	?	?	?
COc1ccc(S(=O)(=O)N2CCCC2C(=O)n2nc(C)cc2C)cc1 (stereo unspecified)	?	15	?	?	-28%
COC(=O)/C=C/C(=O)N1CCN(c2ccccc2C)CC1	?	-108*	16µM*	11%	9%
Cn1c(=O)c2c(nc(CN3CCOCC3)n2CCCc2ccccc2)n(C)c1=O	-17%	-12	-23%	2%	7%
O=C(COc1ccc(Br)cc1)Nc1cc(S(=O)(=O)N2CCCCC2)ccc1N1CCCCC1	?	2	?	13%	13%
COc1ccc(-c2nc3cccc(C)n3c2Nc2ccc(C)cc2)cc1	20µM*	.	13µM*	-23%	-26%
Cc1ccc(OCC(=O)Nc2ccc3nc(SCCOc4ccccc4)sc3c2)cc1	?	.	10µM*	.	.
Cc1ccccc1CSc1nnc2ccc(-c3ccncc3)nn12	-17%	-30	-1%	-3%	-15%
CC(=NNC(N)=S)c1ccc2cc3c(cc2c1)OCO3	23µM*	?	10µM*	-10%	-24%
CCC(=O)N1CCc2cc(Br)cc(S(=O)(=O)NCCc3ccccc3Cl)c21	16µM*	.	21µM*	.	.
O=C(COC(=O)C1=NN(c2ccccc2)C(=O)CC1)Nc1nc(-c2ccc(F)cc2)cs1	?	-2	-18%	-6%	-17%
CCN1C(=O)[C@H]2[C@@H](c3ccc(C)cc3)N3C(=O)N(c4ccc(C)cc4)C(=O)[C@@]3(Cc3ccc(Cl)cc3)[C@H]2C1=O	18µM*	4	21µM*	15%	9%
Cc1cc2nc(N3CCCN(Cc4cccn4-c4ncccn4)CC3)nc(C)c2cc1C	-14%[9.04 µM]	.	16µM*	.	.
O=C(C1CCCCC1)N1CCC2CC1c1cc(-c3ccc4c(c3)OCO4)ccc12 (stereo unspecified)	18µM*	35	18µM*	?	?
CCCOc1ccc(CN(CCC#N)C(=S)NC(=O)c2ccccc2)cc1	7.3µM*	6	5.2µM*	-11%	-20%
O=C(CSc1nnc(SCc2ccc(Cl)cc2)s1)N/N=C/c1c(Cl)cccc1Cl	?	18	26µM*	?	?
CC(C)C[C@H]1CN=C(Nc2ccccc2)N1CC1CCC(C(C)(C)C)CC1 (stereo partly specified)	5.8µM*	-87*	6.5µM*	-8%	?
NN=C(c1cccc([N+](=O)[O-])c1)c1cccc([N+](=O)[O-])c1	1%	2	?	0%	0%
CC(=O)Nc1ccc(Nc2ncnc3c2c(-c2ccccc2)cn3-c2ccc(C)c(Cl)c2)cc1	9.2µM*	.	8.2µM*	.	.
COc1ccc(O)c(-c2cc(-c3ccccc3[N+](=O)[O-])[nH]n2)c1	10%	0	?	-4%	-10%
CCOc1ccc(N(C(=O)c2snc(C(N)=O)c2N)C(C)C(=O)NC2CCCCC2)cc1 (stereo unspecified)	-27%	?	-22%	-9%	-16%
SMILES	DT40 TDP1 CPT	IL1B secr inh	DT40 TDP1 no CPT	HT1080NT lethal	HT1080 IDH1KD tx
COc1cc(C(=O)Nc2cc(C)nn2-c2ccccc2)cc(OC)c1OC	-35%	-27	?	-1%	-21%
OC[C@@H]1CN(Cc2ccc3c(c2)OCO3)C[C@H](n2cnc3c(N4CCCC4)ncnc32)O1	?	-19	?	4%	18%
O=C(c1cccc(Cl)c1)N1CCN(c2ncnc3c2cnn3-c2ccccc2)CC1	20%	18	-4%	13%	-1%
Cc1cc(C)nc(NC(=O)c2c(F)c(F)c(F)c(C(=O)Nc3cc(C)cc(C)n3)c2F)c1	?	-69*	16µM*	-19%	-21%
CCN(CC(=O)Nc1cccc(F)c1)CC(=O)Nc1ccccc1OC	-3%	7	-1%	1%	6%
CCN(c1ccc(C(=O)CN2C(=O)NC3(CCOc4ccccc43)C2=O)cc1)S(C)(=O)=O (stereo unspecified)	?	28	?	-16%	0%
COc1cccc(C(=O)Nc2c3c(nn2-c2ccc(C)cc2C)CS(=O)(=O)C3)c1OC	?	.	23µM*	.	.
Cc1nn(-c2ccccc2)c2nc(N)c(C#N)c(-c3ccc(F)cc3)c12	18µM*	?	26µM*	-4%	-14%
Oc1ccccc1-c1cc(-c2ccccc2Cl)[nH]n1	-30%	?	?	1%	-23%
Cn1c(=O)c2c(ncn2CC(COCc2ccccc2)OCc2ccccc2)n(C)c1=O (stereo unspecified)	?	0	?	-1%	1%
O=C(NCCOc1ccccc1)c1cccc2c1C(=O)c1ccc(Cl)cc1S2(=O)=O	?	-81*	23µM*	-19%	-1%
CCn1c(-c2cccn(Cc3ccccc3)c2=O)n[nH]c1=S	5%	6	-9%	1%	3%
O=C(Oc1ccc(OC(=O)N2CCCCC2)cc1)c1ccccc1	?	-4	0.046µM*	-20%	-4%[9.24 µM]
COc1ccc(C2=NN(C(=O)CSc3nnc(-c4ccccc4F)o3)C(c3ccco3)C2)cc1 (stereo unspecified)	?	9	21µM*	-5%	-6%
CCOCCn1c(CN2CCC(Cc3ccccc3)CC2)nc2c1c(=O)n(C)c(=O)n2C	18µM*	40	11µM*	0%	13%
CCC(c1nnnn1-c1ccc2c(c1)OCCO2)N1CCN(c2ccc(C(F)(F)F)cc2[N+](=O)[O-])CC1 (stereo unspecified)	15µM*	6	23µM*	0%	3%
CN(C)c1ccc(/C=C/c2ccc3cc(N)ccc3n2)cc1	7.1µM*	.	3.2µM*	.	.
COc1ccccc1/C=C\C=N\n1c(-c2ccc(Cl)cc2)n[nH]c1=S	?	0	?	-5%	-1%
Cc1ccc(C)c(OCC(O)CNC2CCCC2)c1 (stereo unspecified)	-25%	-5	?	1%	-4%
Cc1ccc(-c2cc(C(=O)NCCCN3CCOCC3)c3ccccc3n2)cc1	-21%	?	?	-6%	3%
Cc1ccccc1NC(=O)Nc1nc(C(N)Cc2ccccc2)cs1 (stereo unspecified)	23µM*	-56*	23µM*	23µM*	?
Cc1ccc(CNC(=O)CCC(=O)N2CC(C)Oc3ccccc32)cc1 (stereo unspecified)	-28%	-22	-8%	16%	1%
